Assay results from PubChem BioAssay (Tox21).
Inconclusive results are not listed. Active and inactive are the calls of the source. Unless noted, calls follow the shape of the dose curve; as a rule, active = well fitted curve in the direction sought with a large enough effect in the repeat runs; inconclusive = weak or mixed curves; inactive = no such curve, though single readings can be large; an effect the other way counts as inactive or inconclusive.

Assays:
[1] = qHTS assay to identify small molecule agonists of the vitamin D receptor (VDR) signaling pathway - cell viability counter screen (AID 743224); also: series mostly up to about 63 µM; % is scaled to controls: 0 for no effect and ±100 for the full control effect; nearly all actives have a fitted effect of over 50% in size
Method in brief: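 VDR-bla cell line, quantitative HTS format; 16 h compound incubation (37C, 5% CO2); ATP-based CellTiter-Glo luminescence measured in the reporter assay wells.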

[2] = qHTS assay to identify small molecule agonists of the NFkB signaling pathway (AID 1159509; active = well fitted curve in the direction sought with a large enough effect in the signal ratio in the repeat runs, not every such curve was filed as active; the % refers to the signal ratio; also: series mostly up to about 61 µM; % is scaled to controls: 0 for no effect and ±100 for the full control effect)
Method in brief: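 After overnight attachment, reporter cells received test compounds, DMSO or positive controls and were incubated 5 hr at 37 C. FRET substrate was then added for 1.5 hr at room temperature before dual-emission fluorescence reading.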

[3] = qHTS assay to identify small molecule agonists of the endoplasmic reticulum stress response signaling pathway (AID 1159516; active = well fitted activation curve with a large enough effect in the signal ratio in the repeat runs, not every such curve was filed as active; the % refers to the signal ratio; also: % is scaled to controls: 0 for no effect and ±100 for the full control effect)
Method in brief: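 ER stress element reporter (bla) in HeLa. 1,500 cells/well, overnight attachment; 5 hr compound; 2 hr RT substrate; dual-emission fluorescence.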

[4] = qHTS assay to identify small molecule agonists of the endoplasmic reticulum stress response signaling pathway - cell viability counter screen (AID 1159517; calls by dose curve;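 also: HeLa cells carrying an ER stress response element beta-lactamase reporter; series mostly up to about 61 µM; % is scaled to controls: 0 for no effect and ±100 for the full control effect; nearly all actives have a fitted effect of over 50% in size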)
Method in brief: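 Counter-screen wells were identical to the reporter wells. Cells were plated at 1,500 per well and dosed for 5 hr, then read for luminescence 30 min after CellTiter-Glo addition.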

[5] = qHTS assay to identify small molecule antagonists of the retinoid-related orphan receptor gamma (ROR-gamma) signaling pathway - cell viability counter screen (AID 1159520); also: % is scaled to controls: 0 for no effect and ±100 for the full control effect; nearly all actives have a fitted effect of over 50% in size
Method in brief: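 Tet-on ROR gamma CHO cells were given compounds for 2 hr, then doxycycline hyclate at 1 uM final, and incubated 16 hr at 37 C. Viability was measured as ATP content by CellTiter-Glo luminescence.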

[6] = qHTS assay to identify small molecule agonists of the AP-1 signaling pathway - cell viability counter screen (AID 1159525; calls by dose curve; also: nearly all actives have a fitted effect of over 55% in size)
Method in brief: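 AP-1-bla ME-180 cells in Opti-MEM with 0.5% dialyzed FBS, compound exposure 5 h at 37 C in 15-point titration. Viability read in the same wells as ATP content by CellTiter-Glo luminescence, normalised to tetra-n-octylammonium bromide and DMSO controls.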

[7] = qHTS assay to identify small molecule agonists of the AP-1 signaling pathway (AID 1159526; calls by dose curve; also: % is scaled to controls: 0 for no effect and ±100 for the full control effect)
[8] = qHTS assay to identify small molecule antagonists of the vitamin D receptor (VDR) signaling pathway - cell viability counter screen (AID 743225); also: % is scaled to controls: 0 for no effect and ±100 for the full control effect; nearly all actives have a fitted effect of over 50% in size
Method in brief: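 Luminescent cell viability (CellTiter-Glo) in VDR-bla HEK 293T cells after 16 h compound exposure at 37C in the presence of 3 nM final 1-alpha,25-dihydroxy vitamin D3.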

[9] = qHTS assay to identify small molecule agonists of the NFkB signaling pathway - cell viability counter screen (AID 1159515; calls by dose curve; also: series mostly up to about 61 µM; % is scaled to controls: 0 for no effect and ±100 for the full control effect; nearly all actives have a fitted effect of over 55% in size)
Method in brief: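 Viability in NFkB-bla ME-180 cells was measured by CellTiter-Glo luminescence, 30 min room temperature, in wells already treated 5 hr with compounds and read for reporter FRET.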

[10] = target: Nuclear receptor ROR-gamma (Homo sapiens) (UniProt P51449); experiment: qHTS assay to identify small molecule antagonists of the retinoid-related orphan receptor gamma (ROR-gamma) signaling pathway (AID 1159521)
Method in brief: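 CHO cells expressing RORγ under a TET-on promoter, luciferase under RORE control. Dox 1 uM final, 16 h; compounds added 2 h prior. Luminescence decrease measured.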

CCC/C=C(\C=O)CC
inactive: outcome [1] | outcome [2] | outcome [3] | outcome [4] | outcome [5] | outcome [6] | outcome [7]

CC(=O)Nc1ccc(OC(=O)c2ccccc2OC(C)=O)cc1
inactive: outcome [1] | outcome [8] | outcome [2] | outcome [3] | outcome [4] | outcome [5] | outcome [6] | outcome [7]

CC(=O)C1C(=O)C=C(C)OC1=O (stereo not given)
inactive: outcome [1] | outcome [8] | outcome [9] | outcome [3] | outcome [4] | outcome [5] | outcome [6] | outcome [7]

CC(S)C(C)S (stereo not given)
inactive: outcome [1] | outcome [2] | outcome [4] | outcome [5] | outcome [10] | outcome [6] | outcome [7]

CC(=O)OC1CCCCC1C(C)(C)C (stereo not given)
inactive: outcome [1] | outcome [8] | outcome [2] | outcome [3] | outcome [4] | outcome [5] | outcome [10] | outcome [6] | outcome [7]

CCCCSCCCC
inactive: outcome [1] | outcome [8] | outcome [2] | outcome [3] | outcome [4] | outcome [5] | outcome [6] | outcome [7]

[O]=[Mo](=[O])=[O]
inactive: outcome [1] | outcome [8] | outcome [2] | outcome [3] | outcome [4] | activity, negative = cytotoxicity [5] 11.6% [at 19 µM] | activity change, negative = inhibition [10] 4.36% [at 19 µM] | viability change, negative = cytotoxic [6] -2.83% [at 15.8 µM] | activation [7] -20.6% [at 15.8 µM]

CC(Oc1cc(Cl)ccc1Cl)C(=O)O (stereo not given)
inactive: outcome [1] | outcome [8] | outcome [2] | outcome [3] | outcome [4] | outcome [5] | outcome [10] | outcome [6] | outcome [7]

O=C(O)CCCCCC(=O)O
inactive: outcome [1] | outcome [8] | outcome [2] | outcome [4] | outcome [5] | outcome [10] | outcome [6] | outcome [7]

CCNC(=O)NCc1cccc(Cl)c1
inactive: outcome [1] | outcome [8] | outcome [2] | outcome [3] | outcome [4] | outcome [5] | outcome [10] | outcome [6] | outcome [7]

NCC1(Cc2noc(=O)[nH]2)CCCCC1
inactive: outcome [1] | outcome [8] | outcome [2] | outcome [4] | outcome [5] | outcome [10] | outcome [6] | outcome [7]

CO[C@@]1(NC(=O)Cc2cccs2)C(=O)N2C(C(=O)O)=C(COC(N)=O)CS[C@@H]21
inactive: outcome [1] | outcome [8] | outcome [2] | outcome [3] | outcome [4] | outcome [5] | outcome [10] | outcome [6] | outcome [7]

O=C(Cl)c1ccccc1[N+](=O)[O-]
inactive: outcome [1] | outcome [8] | outcome [2] | outcome [4] | outcome [5] | outcome [10] | outcome [6] | outcome [7]

C=C(C)[C@@H]1CC=C(C)CC1
inactive: outcome [1] | outcome [8] | outcome [9] | outcome [3] | outcome [4] | outcome [5] | outcome [6] | outcome [7]

O=C(O)c1cc2ccccc2nc1C(=O)O
inactive: outcome [8] | outcome [2] | outcome [3] | outcome [4] | outcome [5] | outcome [6] | outcome [7]

CC(C)=CCC/C(C)=C/COC=O
inactive: outcome [1] | outcome [8] | outcome [2] | outcome [3] | outcome [4] | outcome [5] | outcome [10] | outcome [6] | outcome [7]

CCCc1ccc(O)cc1
inactive: outcome [1] | outcome [8] | outcome [2] | outcome [3] | outcome [4] | outcome [5] | outcome [10] | outcome [6] | outcome [7]

O=NN(CCCl)C(=O)NC1CCCCC1
inactive: outcome [1] | outcome [8] | outcome [2] | outcome [4] | outcome [5] | outcome [6] | outcome [7]

COS(=O)(=O)O
inactive: outcome [1] | outcome [8] | outcome [2] | outcome [3] | outcome [4] | outcome [5] | outcome [10] | outcome [6] | outcome [7]

COc1cc(/C=C/C(N)=O)cc(OC)c1OC
inactive: outcome [1] | outcome [2] | outcome [3] | outcome [4] | outcome [5] | outcome [10] | outcome [6] | outcome [7]

CC1(C)CC(OC(=O)CCCCCCCCC(=O)OC2CC(C)(C)NC(C)(C)C2)CC(C)(C)N1
inactive: outcome [1] | outcome [8] | outcome [2] | outcome [3] | outcome [4] | activity, negative = cytotoxicity [5] 1.22% [at 19 µM] | activity change, negative = inhibition [10] 5.06% [at 19 µM] | viability change, negative = cytotoxic [6] -4.65% [at 15.8 µM] | activation [7] 13.3% [at 15.8 µM]

CCCC(=O)Nc1ccc(OCC(O)CNC(C)C)c(C(C)=O)c1 (stereo not given)
inactive: outcome [1] | outcome [2] | outcome [4] | outcome [5] | outcome [10] | outcome [6] | outcome [7]

O/N=C/C=N/O
inactive: outcome [1] | outcome [8] | outcome [2] | outcome [3] | outcome [4] | outcome [5] | outcome [10] | outcome [6] | outcome [7]

CN(C)CCN(C)CCO
inactive: outcome [1] | outcome [8] | outcome [2] | outcome [4] | outcome [5] | outcome [10] | outcome [6] | outcome [7]

CC(=O)CCc1ccc(OC(C)=O)cc1
inactive: outcome [1] | outcome [8] | outcome [2] | outcome [3] | outcome [4] | outcome [5] | outcome [10] | outcome [6] | outcome [7]

OC1OCCOC1O (stereo not given)
inactive: outcome [1] | outcome [8] | outcome [2] | outcome [3] | outcome [4] | outcome [5] | outcome [10] | outcome [6] | outcome [7]
